Experimental findings from the supplement of paper PMC6555819 are described below.

The first assay has as its system LXRb:RXRa (NR concentration 270 nM, RXRa partner concentration 90 nM). Put plainly: PBM binding z-score (relative to random genomic background probes); higher = stronger binding; sequences stand for … in GC…GCGATTGACAGCGTAGAATGAAGG
An outline of the steps: (§1)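 Probes were double-stranded and carried 34-nt variable regions with direct-repeat seeds, single-nucleotide variants, half-site ablations and random human genomic background sequences, printed on custom Agilent 4×180K protein-binding microarrays. Arrays were incubated 1 h with ligand-free nuclear receptor dimers in PBS pH 7.4, 2% milk, 0.02% Triton X-100, 1 mM DTT, 0.2 mg/mL BSA and 0.4 mg/ml salmon testes DNA. Antibodies against each partner (one per run) detected binding, and scanned fluorescence was regression-normalized. Binding z-scores use the random background probes as reference.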
Sequence CCGAGTAGGTTATGGGGCACTCAGGCAACGGTGA had a PBM binding z-score of 0.136.
The same measure, in the same setting: in the case of TCATATAGGTAATACAGGTGGAAGTCGGCATCTA it was 0.555; in that of ACTAGCAGGACAAGGGTCACTCAAGATTAGTCCG, 2.76; in that of GATACAGGGTCAGCTAGAGGCCAGAGTCTGGAAA, 2.18.
The same measure, in the same setting: as for TCTAGATGGTCACGGAGGTCACACACGACGGGTA, the figure is 3.49; as for CTCGAAAGGTCGGTTGAGGAGAGTATACGGATAA, 1.13.
Same read-out and setting: in the case of ATCGAAAGGTCGAAGGGGAGTATACCCACCCGAA it was 2.7; in that of CCTACTGGGCCATCAGGGCATTGATATCAACGTT, -0.817.
Sequence CCTACTGGGCCATCAAGTCATTGATATCAACGTT gave a PBM binding z-score of 0.373.
The same measure, in the same setting: as for CGTCCAAGGTCAGAGAGGTCAGTGAATGCCGAGT, the figure is 4.19.
Sequence TCGAGTAGGTTACCAATGTGGCATTCAGCTTTCT had a PBM binding z-score of 0.671.
Same read-out and setting: in the case of CGTCCAAGGTCGATGCTAGGTCAGTGAAAGCATT it was 1.33; in that of AGTATGAGGTTATACGTAGATCAGGGAAGAAAGT, 1.56.
Same read-out and setting: in the case of GATGCTAGGTCAGGTTGGTCAGCTAACGGGTACG it was 0.742; in that of ATATCTAGGTTATCGGGTCATTCAGTTTGCGCAT, 3.33.
Sequence CAAACTAGGTCAAGACGTCAAAGTCCGCTTCCCG registered a PBM binding z-score of 1.79.
Same read-out and setting: as for CCTAGTGGGTCAAGGTCACACACGCTATAGGTAC, the figure is 3.95; as for CCGACTGGGGCAGAAAGGTTACCATTCCATCCGG, 0.84; as for CAAACTCGGTCAAAGGTCAAAGTCGAGCCAACCA, 6.72.
In turn, AGAACGAGGGCAATGAGTTTATAGCACGGGTGGC yielded a PBM binding z-score of -0.145.
On the same count and under the same terms, in the case of ATCGAAAGGACGACGAGGTGAGTATACACCGTTT it was -0.324.
As to CGAACTAGGGCATGAGTTGATAGCAAATGCCGAT, the PBM binding z-score was -0.279.
The same measure, in the same setting: as for ATCCCTAGGTAAAAGTTCAGTGAATCCCGAGGAT, the figure is 0.838; as for GCTATCAGTTGAAAGGGCAACCGAATGATTCTCG, 0.46.
On the same count and under the same terms, in the case of TTACCAAGGTGAAGGTCTTTGATCCCTCTGTAGA it was 0.371; in that of CCTGCTAGGTCATTGTCAGCTAATCTACAGTATG, 1.84; in that of CAAACTAGATCAAGAGGTCAAAGTCCGCTTCCCG, 5.21.
The sequence ATATGTAGGTTAGCTGGGGTCATTCATACTAGGC had a PBM binding z-score of 5.14.
On to CAAACTAGGTGAAAGGTCAAAGTCGAGCCAACCA, for which the PBM binding z-score was 6.08.
The sequence GCTGCTAGGTCAACTGTTGGTCAGCTAAAGCTCG came in with a PBM binding z-score of 2.03.
Same read-out and setting: in the case of TCTGCTAGGTCAGTTGGTCAGCTTACGAGCTGCC it was 0.14; in that of GCGACTGGGGCATGAGCAGGTTACCATAACTTAA, 0.484; in that of TAGCCTGGGTCATTCAGGGGCCAGTATAGAAAGC, 2.04.
The sequence TCACATAGGTAAAGGTGAAAGTCGAACGATATGA registered a PBM binding z-score of 1.69.
In turn, TAGCCTAGGTCAGATCGGGCCAATATACGCTATA registered a PBM binding z-score of 1.22.
The same measure, in the same setting: as for GCATTTAGGTAATACAAGGTGAAAGTCCGATTGT, the figure is 0.493; as for CCAGACAGGTGAGATGGTAACTCAGCCTCGATTA, -0.0689; as for ACTAACAGGCCAAGTTTGGGTCACTCAAACAAAG, 0.977.
ATCTCTAGGTAAAGTTAGTTCAGTGAATGCAAAT registered a PBM binding z-score of 0.747.
CTACCAAGGTGAACAAGGTCGTTGATTACTATTC: the PBM binding z-score was found to be 1.91.

A further assay concerns LXRb homodimer (NR concentration 270 nM). The assay is described as above. An outline of the steps:
as §1
On to CCGAGTAGGTTATGGGGCACTCAGGCAACGGTGA, for which the PBM binding z-score was -0.707.
On the same count and under the same terms, in the case of TCATATAGGTAATACAGGTGGAAGTCGGCATCTA it was 0.553.
Still for that read-out and setting: in the case of ACTAGCAGGACAAGGGTCACTCAAGATTAGTCCG it was 0.105; in that of GATACAGGGTCAGCTAGAGGCCAGAGTCTGGAAA, -0.91.
Same read-out and setting: in the case of TCTAGATGGTCACGGAGGTCACACACGACGGGTA it was 0.481; in that of CTCGAAAGGTCGGTTGAGGAGAGTATACGGATAA, 0.0344; in that of ATCGAAAGGTCGAAGGGGAGTATACCCACCCGAA, 0.76.
For the sequence CCTACTGGGCCATCAGGGCATTGATATCAACGTT, the PBM binding z-score was -0.886.
On the same count and under the same terms, as for CCTACTGGGCCATCAAGTCATTGATATCAACGTT, the figure is -0.319.
Still for that read-out and setting: as for CGTCCAAGGTCAGAGAGGTCAGTGAATGCCGAGT, the figure is 0.123.
The same measure, in the same setting: as for TCGAGTAGGTTACCAATGTGGCATTCAGCTTTCT, the figure is 0.104.
Take CGTCCAAGGTCGATGCTAGGTCAGTGAAAGCATT: the PBM binding z-score is -0.866.
On the same count and under the same terms, in the case of AGTATGAGGTTATACGTAGATCAGGGAAGAAAGT it was 0.204; in that of GATGCTAGGTCAGGTTGGTCAGCTAACGGGTACG, 0.041.
On the same count and under the same terms, as for ATATCTAGGTTATCGGGTCATTCAGTTTGCGCAT, the figure is 1.83; as for CAAACTAGGTCAAGACGTCAAAGTCCGCTTCCCG, 0.329.
As to CCTAGTGGGTCAAGGTCACACACGCTATAGGTAC, the PBM binding z-score was 0.411.
On to CCGACTGGGGCAGAAAGGTTACCATTCCATCCGG, for which the PBM binding z-score is -1.08.
CAAACTCGGTCAAAGGTCAAAGTCGAGCCAACCA returned a PBM binding z-score of 3.13.
AGAACGAGGGCAATGAGTTTATAGCACGGGTGGC yielded a PBM binding z-score of -0.322.
The same measure, in the same setting: as for ATCGAAAGGACGACGAGGTGAGTATACACCGTTT, the figure is -0.355; as for CGAACTAGGGCATGAGTTGATAGCAAATGCCGAT, -0.828; as for ATCCCTAGGTAAAAGTTCAGTGAATCCCGAGGAT, 0.347.
The sequence GCTATCAGTTGAAAGGGCAACCGAATGATTCTCG yielded a PBM binding z-score of -0.626.
TTACCAAGGTGAAGGTCTTTGATCCCTCTGTAGA showed a PBM binding z-score of -0.742.
With CCTGCTAGGTCATTGTCAGCTAATCTACAGTATG, the PBM binding z-score was 0.257.
On the same count and under the same terms, in the case of CAAACTAGATCAAGAGGTCAAAGTCCGCTTCCCG it was 1.87.
The same measure, in the same setting: in the case of ATATGTAGGTTAGCTGGGGTCATTCATACTAGGC it was 1.97; in that of CAAACTAGGTGAAAGGTCAAAGTCGAGCCAACCA, 2.26.
In turn, GCTGCTAGGTCAACTGTTGGTCAGCTAAAGCTCG registered a PBM binding z-score of 0.134.
Same read-out and setting: as for TCTGCTAGGTCAGTTGGTCAGCTTACGAGCTGCC, the figure is 0.216.
GCGACTGGGGCATGAGCAGGTTACCATAACTTAA had a PBM binding z-score of -1.12.
In turn, TAGCCTGGGTCATTCAGGGGCCAGTATAGAAAGC had a PBM binding z-score of 0.00492.
In turn, TCACATAGGTAAAGGTGAAAGTCGAACGATATGA yielded a PBM binding z-score of -0.00674.
On to TAGCCTAGGTCAGATCGGGCCAATATACGCTATA, for which the PBM binding z-score was 0.0531.
Same read-out and setting: in the case of GCATTTAGGTAATACAAGGTGAAAGTCCGATTGT it was -0.034; in that of CCAGACAGGTGAGATGGTAACTCAGCCTCGATTA, -0.491; in that of ACTAACAGGCCAAGTTTGGGTCACTCAAACAAAG, 0.105.
Still for that read-out and setting: in the case of ATCTCTAGGTAAAGTTAGTTCAGTGAATGCAAAT it was 0.893.
Still for that read-out and setting: as for CTACCAAGGTGAACAAGGTCGTTGATTACTATTC, the figure is -0.383.
